Measurements: PubChem BioAssay (EPA / NIEHS)
Active and inactive are the calls of the source. How the source made its calls: active means hit-call score of the fitted dose curve at least 0.9, where 1 is the maximum; inactive means score below 0.9.

Experiments:
Details in all cases: mRNA level, 48 h; actives raise or lower the signal
[1] = read-out: Cyclin D1 (CCND1), CCND1 (gene 595); assay: LTEA_HepaRG_CCND1: Life Technologies and Expression Analysis (LTEA) Assay for Cyclin D1 (CCND1) using HepaRG (AID 2283451);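 on AC50: TaqMan qRT-PCR transcript level normalised to ACTB GAPDH and POLR2A housekeeping genes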
Summary of the method: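 Human liver HepaRG line; 48 h dosing, 8 conc. ≤100 uM, 0.5% DMSO; TaqMan qRT-PCR mRNA, 3 housekeeping genes; bidirectional curve fit vs DMSO.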

[2] = read-out: catalase (CAT), CAT (gene 847); assay: LTEA_HepaRG_CAT: Life Technologies and Expression Analysis (LTEA) Assay for catalase (CAT) using HepaRG (AID 2283452)
Summary of the method: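 Expression of CAT was quantified by TaqMan qRT-PCR with ACTB/GAPDH/POLR2A normalization after 48 h chemical exposure of HepaRG. Eight-point half-log series, top 100 uM, in 0.5% DMSO; gain or loss fitted against vehicle.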

[3] = read-out: flavin-containing dimethylaniline monooxygenases 3 (FMO3), FMO3 (gene 2328); assay: LTEA_HepaRG_FMO3: Life Technologies and Expression Analysis (LTEA) Assay for flavin-containing dimethylaniline monooxygenases 3 (FMO3) using HepaRG (AID 2283453)
Summary of the method: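 Differentiated HepaRG cells in serum-free induction medium, exposed 48 h in duplicate to 8 half-log concentrations up to 100 uM in 0.5% DMSO. FMO3 mRNA by qRT-PCR, normalized to ACTB, GAPDH, POLR2A; bidirectional fit vs DMSO.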

[4] = read-out: Cytochrome P450 (CYP1A1), CYP1A1 (gene 1543); assay: LTEA_HepaRG_CYP1A1: Life Technologies and Expression Analysis (LTEA) Assay for Cytochrome P450 (CYP1A1) using HepaRG (AID 2283454)
Summary of the method: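 Induction of CYP1A1 mRNA in a human hepatic cell line was measured 48 h after dosing, with 1 mM phenobarbital as induction positive control and 0.5% DMSO vehicle as baseline for bidirectional curve fitting.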

[5] = read-out: CFLAR gene, CFLAR (gene 8837); assay: LTEA_HepaRG_CFLAR: Life Technologies and Expression Analysis (LTEA) Assay for CFLAR gene using HepaRG (AID 2283455)
Summary of the method: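 HepaRG, 48 h exposure, 8-pt conc-response (100 uM top, half-log), 0.5% DMSO vehicle, duplicates. CFLAR expression by qRT-PCR; ACTB/GAPDH/POLR2A normalization; gain or loss fit vs DMSO baseline.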

[6] = read-out: growth arrest and DNA damage 45 (GADD45A), GADD45A (gene 1647); assay: LTEA_HepaRG_GADD45A: Life Technologies and Expression Analysis (LTEA) Assay for growth arrest and DNA damage 45 (GADD45A) using HepaRG (AID 2283458)
Summary of the method: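 Differentiated HepaRG cells exposed 48 h in serum-free induction medium to 8 concentrations, top 100 uM in half-log steps, 0.5% DMSO. GADD45A mRNA quantified by qRT-PCR, normalized to ACTB, GAPDH and POLR2A; bidirectional fit versus DMSO.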

[7] = read-out: Forkhead box O3 (FOXO3), FOXO3 (gene 2309); assay: LTEA_HepaRG_FOXO3: Life Technologies and Expression Analysis (LTEA) Assay for Forkhead box O3 (FOXO3) using HepaRG (AID 2283459)
Summary of the method: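 HepaRG, 48 h post-dose; 8 conc., half-log from 100 uM, 0.5% DMSO, duplicates; serum-free induction medium. Readout: FOXO3 mRNA, TaqMan qRT-PCR, housekeeping-normalized. Bidirectional curve fit vs DMSO baseline.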

[8] = read-out: ABC Transporter (ABCB1), ABCB1 (gene 5243); assay: LTEA_HepaRG_ABCB1: Life Technologies and Expression Analysis (LTEA) Assay for ABC Transporter (ABCB1) using HepaRG (AID 2283460)
Summary of the method: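 Expression of ABCB1 was quantified by qRT-PCR against three housekeeping genes after human HepaRG cultures received test chemicals for 48 hours. Concentrations spanned eight half-log steps topping at 100 uM in 0.5% DMSO; gain or loss of signal was fitted relative to vehicle.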

[9] = read-out: ABC Transporter (ABCC3), ABCC3 (gene 8714); assay: LTEA_HepaRG_ABCC3: Life Technologies and Expression Analysis (LTEA) Assay for ABC Transporter (ABCC3) using HepaRG (AID 2283462)
Summary of the method: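 Differentiated HepaRG liver cells receive test chemicals at eight concentrations (max 100 uM) for 48 h. Expression of ABCC3 is quantified by qRT-PCR against ACTB, GAPDH and POLR2A, and activity is fitted in both directions against the DMSO control.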

[10] = read-out: ABC Transporter (ABCB11), ABCB11 (gene 8647); assay: LTEA_HepaRG_ABCB11: Life Technologies and Expression Analysis (LTEA) Assay for ABC Transporter (ABCB11) using HepaRG (AID 2283463)
Summary of the method: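 ABCB11 transcript levels are read by Fluidigm TaqMan qRT-PCR after 48 h chemical treatment of human HepaRG cells. Concentrations span 100 uM downward in half-log steps with 0.5% DMSO; gain or loss is fitted against DMSO controls.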

[11] = read-out: ABC Transporter (ABCC2), ABCC2 (gene 1244); assay: LTEA_HepaRG_ABCC2: Life Technologies and Expression Analysis (LTEA) Assay for ABC Transporter (ABCC2) using HepaRG (AID 2283464)
Summary of the method: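 Gene expression of ABCC2 was determined by qRT-PCR in HepaRG cells exposed 48 h to chemicals (highest 100 uM, half-log dilutions). Activity was fitted in both directions relative to 0.5% DMSO vehicle.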

[12] = read-out: Broad substrate specificity ATP-binding cassette transporter ABCG2 (Homo sapiens) (UniProt Q9UNQ0); assay: LTEA_HepaRG_ABCG2: Life Technologies and Expression Analysis (LTEA) Assay for ABC Transporter (ABCG2) using HepaRG (AID 2283465)
Summary of the method: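 Read-out is ABCG2 mRNA induction or loss quantified by qRT-PCR after 48 h chemical treatment of human HepaRG cells, normalized to three housekeeping genes. Concentrations reached 100 uM top in half-log steps; fitting was bidirectional against 0.5% DMSO.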

[13] = read-out: Peroxisomal acyl-coenzyme A oxidase 1 (ACOX1) gene, ACOX1 (gene 51); assay: LTEA_HepaRG_ACOX1: Life Technologies and Expression Analysis (LTEA) Assay for Peroxisomal acyl-coenzyme A oxidase 1 (ACOX1) gene using HepaRG (AID 2283467)
Summary of the method: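 Measured by qRT-PCR against three housekeeping genes: ACOX1 transcript change in human HepaRG cells after 48 h dosing. Concentrations ran up to 100 uM in half-log steps. Curves were fitted bidirectionally relative to 0.5% DMSO.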

[14] = read-out: Alkaline Phosphatase, Placental (ALPP) gene, ALPP (gene 250); assay: LTEA_HepaRG_ALPP: Life Technologies and Expression Analysis (LTEA) Assay for Alkaline Phosphatase, Placental (ALPP) gene using HepaRG (AID 2283468)
Summary of the method: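 Expression of ALPP was quantified by qRT-PCR against three housekeeping genes in human HepaRG cultures treated for 48 h with an eight-point concentration series up to 100 uM. Activity in either direction was fitted relative to 0.5% DMSO.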

[15] = read-out: Bcl-2 (BAD) gene, BAD (gene 572); assay: LTEA_HepaRG_BAD: Life Technologies and Expression Analysis (LTEA) Assay for Bcl-2 (BAD) gene using HepaRG (AID 2283469)
Summary of the method: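 BAD transcript change, measured by qRT-PCR against three housekeeping genes and fitted in both directions relative to 0.5% DMSO, after 48 h chemical treatment of human HepaRG liver cells at concentrations up to 100 uM.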

[16] = read-out: Bcl-2 (BAX) gene, BAX (gene 581); assay: LTEA_HepaRG_BAX: Life Technologies and Expression Analysis (LTEA) Assay for Bcl-2 (BAX) gene using HepaRG (AID 2283470)
Summary of the method: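 Differentiated HepaRG cells exposed 48 h in serum-free induction medium, eight half-log concentrations from 100 uM, in duplicate, 0.5% DMSO vehicle. BAX mRNA by TaqMan qRT-PCR, normalised to ACTB, GAPDH and POLR2A.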

[17] = read-out: ATP-citrate lyase (ACLY), ACLY (gene 47); assay: LTEA_HepaRG_ACLY: Life Technologies and Expression Analysis (LTEA) Assay for ATP-citrate lyase (ACLY) using HepaRG (AID 2283466)
Summary of the method: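 HepaRG, 48 h exposure, 8-pt half-log dilutions (top 100 uM), 0.5% DMSO. Readout: ACLY mRNA, TaqMan qRT-PCR, housekeeping-normalized (ACTB/GAPDH/POLR2A). Bidirectional curve fit vs DMSO.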

[18] = read-out: growth arrest and DNA damage 45 (GADD45B), GADD45B (gene 4616); assay: LTEA_HepaRG_GADD45B: Life Technologies and Expression Analysis (LTEA) Assay for growth arrest and DNA damage 45 (GADD45B) using HepaRG (AID 2283461)
Summary of the method: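 Values are bidirectional concentration-response fits against 0.5% DMSO controls. Underlying data: qRT-PCR mRNA levels in human HepaRG liver cells treated 48 h in serum-free induction medium, eight concentrations topping at 100 uM.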

Measured: AC50

Chain of Broad substrate specificity ATP-binding cassette transporter ABCG2 (Homo sapiens) (Q9UNQ0 whole entry, looked up): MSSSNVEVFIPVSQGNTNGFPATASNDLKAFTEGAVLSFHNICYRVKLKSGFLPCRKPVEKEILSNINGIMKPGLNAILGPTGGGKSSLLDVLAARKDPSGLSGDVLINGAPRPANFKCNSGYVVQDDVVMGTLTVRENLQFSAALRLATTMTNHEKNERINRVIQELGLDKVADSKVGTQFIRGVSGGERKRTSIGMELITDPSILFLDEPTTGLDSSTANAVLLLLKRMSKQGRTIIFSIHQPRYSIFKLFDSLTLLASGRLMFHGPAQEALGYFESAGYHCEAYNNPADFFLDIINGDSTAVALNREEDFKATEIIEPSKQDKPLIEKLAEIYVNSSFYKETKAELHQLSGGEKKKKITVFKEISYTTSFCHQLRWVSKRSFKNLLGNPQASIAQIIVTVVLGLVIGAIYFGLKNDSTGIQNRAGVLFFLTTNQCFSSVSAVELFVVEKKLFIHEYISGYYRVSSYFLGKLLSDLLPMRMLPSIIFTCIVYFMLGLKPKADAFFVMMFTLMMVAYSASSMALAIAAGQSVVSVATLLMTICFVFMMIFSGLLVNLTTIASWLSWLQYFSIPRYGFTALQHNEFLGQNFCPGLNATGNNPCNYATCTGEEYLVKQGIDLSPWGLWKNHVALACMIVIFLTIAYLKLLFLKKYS

CC(C)(C)c1ccc(CSc2cnn(C(C)(C)C)c(=O)c2Cl)cc1
inactive: [1] | [5] | [9] | [13] | [15]
active: [2] 1.85 µM | [3] 2.68 µM | [4] 14.2 µM | [6] 1.99 µM | [7] 1.49 µM | [8] 4.66 µM | [10] 2.21 µM | [11] 9.03 µM | [12] 2.89 µM | [14] 1.08 µM | [16] 6.27 µM

CNC(=S)S
active: [4] 50 µM
not listed: [17] | [18]
inactive: all other assays above

CC(Oc1ccc(Cl)cc1Cl)C(=O)O (stereo not given)
active: [4] 50 µM
not listed: [17] | [18]
inactive: all other assays above

O=C(O)COc1nc(Cl)c(Cl)cc1Cl
active: [4] 51 µM | [10] 23.2 µM
not listed: [17] | [18]
inactive: all other assays above

COP(N)(=O)SC (stereo not given)
not listed: [18]
inactive: all other assays above

O=C(Nc1ccccc1)Nc1ccnc(Cl)c1
active: [1] 40.9 µM | [2] 65.3 µM | [3] 69 µM | [4] 23.7 µM | [6] 70.7 µM | [7] 25.3 µM | [8] 84.3 µM | [9] 85.7 µM | [10] 26.5 µM | [11] 89.9 µM | [12] 83.9 µM | [13] 73.7 µM | [14] 3.48 µM | [15] 74.2 µM
inactive: [5] | [18] | [16]

CNC(=O)ON=CC(C)(C)SC
not listed: [17]
inactive: all other assays above
